Source: the supplement of paper PMC11732987, “Enantioselective OTUD7B fragment discovery through chemoproteomics screening and high-throughput optimisation” (Communications Chemistry, 2025)

Experiments:
Assay in all cases: log2 ratio of Biotin-Ahx-Ub-VS probe labelling (fragment/DMSO); higher = less target engagement (more negative = stronger competition), active = hit call of the paper (q ≤ 0.05, log2 ratio ≤ -1)
Details in all cases: compound concentration: 200 uM; treatment time: 3 h
USP34 = USP34 (UniProt Q70CQ2)
USP34, sequence (Q70CQ2 whole entry, the tested form may be a part): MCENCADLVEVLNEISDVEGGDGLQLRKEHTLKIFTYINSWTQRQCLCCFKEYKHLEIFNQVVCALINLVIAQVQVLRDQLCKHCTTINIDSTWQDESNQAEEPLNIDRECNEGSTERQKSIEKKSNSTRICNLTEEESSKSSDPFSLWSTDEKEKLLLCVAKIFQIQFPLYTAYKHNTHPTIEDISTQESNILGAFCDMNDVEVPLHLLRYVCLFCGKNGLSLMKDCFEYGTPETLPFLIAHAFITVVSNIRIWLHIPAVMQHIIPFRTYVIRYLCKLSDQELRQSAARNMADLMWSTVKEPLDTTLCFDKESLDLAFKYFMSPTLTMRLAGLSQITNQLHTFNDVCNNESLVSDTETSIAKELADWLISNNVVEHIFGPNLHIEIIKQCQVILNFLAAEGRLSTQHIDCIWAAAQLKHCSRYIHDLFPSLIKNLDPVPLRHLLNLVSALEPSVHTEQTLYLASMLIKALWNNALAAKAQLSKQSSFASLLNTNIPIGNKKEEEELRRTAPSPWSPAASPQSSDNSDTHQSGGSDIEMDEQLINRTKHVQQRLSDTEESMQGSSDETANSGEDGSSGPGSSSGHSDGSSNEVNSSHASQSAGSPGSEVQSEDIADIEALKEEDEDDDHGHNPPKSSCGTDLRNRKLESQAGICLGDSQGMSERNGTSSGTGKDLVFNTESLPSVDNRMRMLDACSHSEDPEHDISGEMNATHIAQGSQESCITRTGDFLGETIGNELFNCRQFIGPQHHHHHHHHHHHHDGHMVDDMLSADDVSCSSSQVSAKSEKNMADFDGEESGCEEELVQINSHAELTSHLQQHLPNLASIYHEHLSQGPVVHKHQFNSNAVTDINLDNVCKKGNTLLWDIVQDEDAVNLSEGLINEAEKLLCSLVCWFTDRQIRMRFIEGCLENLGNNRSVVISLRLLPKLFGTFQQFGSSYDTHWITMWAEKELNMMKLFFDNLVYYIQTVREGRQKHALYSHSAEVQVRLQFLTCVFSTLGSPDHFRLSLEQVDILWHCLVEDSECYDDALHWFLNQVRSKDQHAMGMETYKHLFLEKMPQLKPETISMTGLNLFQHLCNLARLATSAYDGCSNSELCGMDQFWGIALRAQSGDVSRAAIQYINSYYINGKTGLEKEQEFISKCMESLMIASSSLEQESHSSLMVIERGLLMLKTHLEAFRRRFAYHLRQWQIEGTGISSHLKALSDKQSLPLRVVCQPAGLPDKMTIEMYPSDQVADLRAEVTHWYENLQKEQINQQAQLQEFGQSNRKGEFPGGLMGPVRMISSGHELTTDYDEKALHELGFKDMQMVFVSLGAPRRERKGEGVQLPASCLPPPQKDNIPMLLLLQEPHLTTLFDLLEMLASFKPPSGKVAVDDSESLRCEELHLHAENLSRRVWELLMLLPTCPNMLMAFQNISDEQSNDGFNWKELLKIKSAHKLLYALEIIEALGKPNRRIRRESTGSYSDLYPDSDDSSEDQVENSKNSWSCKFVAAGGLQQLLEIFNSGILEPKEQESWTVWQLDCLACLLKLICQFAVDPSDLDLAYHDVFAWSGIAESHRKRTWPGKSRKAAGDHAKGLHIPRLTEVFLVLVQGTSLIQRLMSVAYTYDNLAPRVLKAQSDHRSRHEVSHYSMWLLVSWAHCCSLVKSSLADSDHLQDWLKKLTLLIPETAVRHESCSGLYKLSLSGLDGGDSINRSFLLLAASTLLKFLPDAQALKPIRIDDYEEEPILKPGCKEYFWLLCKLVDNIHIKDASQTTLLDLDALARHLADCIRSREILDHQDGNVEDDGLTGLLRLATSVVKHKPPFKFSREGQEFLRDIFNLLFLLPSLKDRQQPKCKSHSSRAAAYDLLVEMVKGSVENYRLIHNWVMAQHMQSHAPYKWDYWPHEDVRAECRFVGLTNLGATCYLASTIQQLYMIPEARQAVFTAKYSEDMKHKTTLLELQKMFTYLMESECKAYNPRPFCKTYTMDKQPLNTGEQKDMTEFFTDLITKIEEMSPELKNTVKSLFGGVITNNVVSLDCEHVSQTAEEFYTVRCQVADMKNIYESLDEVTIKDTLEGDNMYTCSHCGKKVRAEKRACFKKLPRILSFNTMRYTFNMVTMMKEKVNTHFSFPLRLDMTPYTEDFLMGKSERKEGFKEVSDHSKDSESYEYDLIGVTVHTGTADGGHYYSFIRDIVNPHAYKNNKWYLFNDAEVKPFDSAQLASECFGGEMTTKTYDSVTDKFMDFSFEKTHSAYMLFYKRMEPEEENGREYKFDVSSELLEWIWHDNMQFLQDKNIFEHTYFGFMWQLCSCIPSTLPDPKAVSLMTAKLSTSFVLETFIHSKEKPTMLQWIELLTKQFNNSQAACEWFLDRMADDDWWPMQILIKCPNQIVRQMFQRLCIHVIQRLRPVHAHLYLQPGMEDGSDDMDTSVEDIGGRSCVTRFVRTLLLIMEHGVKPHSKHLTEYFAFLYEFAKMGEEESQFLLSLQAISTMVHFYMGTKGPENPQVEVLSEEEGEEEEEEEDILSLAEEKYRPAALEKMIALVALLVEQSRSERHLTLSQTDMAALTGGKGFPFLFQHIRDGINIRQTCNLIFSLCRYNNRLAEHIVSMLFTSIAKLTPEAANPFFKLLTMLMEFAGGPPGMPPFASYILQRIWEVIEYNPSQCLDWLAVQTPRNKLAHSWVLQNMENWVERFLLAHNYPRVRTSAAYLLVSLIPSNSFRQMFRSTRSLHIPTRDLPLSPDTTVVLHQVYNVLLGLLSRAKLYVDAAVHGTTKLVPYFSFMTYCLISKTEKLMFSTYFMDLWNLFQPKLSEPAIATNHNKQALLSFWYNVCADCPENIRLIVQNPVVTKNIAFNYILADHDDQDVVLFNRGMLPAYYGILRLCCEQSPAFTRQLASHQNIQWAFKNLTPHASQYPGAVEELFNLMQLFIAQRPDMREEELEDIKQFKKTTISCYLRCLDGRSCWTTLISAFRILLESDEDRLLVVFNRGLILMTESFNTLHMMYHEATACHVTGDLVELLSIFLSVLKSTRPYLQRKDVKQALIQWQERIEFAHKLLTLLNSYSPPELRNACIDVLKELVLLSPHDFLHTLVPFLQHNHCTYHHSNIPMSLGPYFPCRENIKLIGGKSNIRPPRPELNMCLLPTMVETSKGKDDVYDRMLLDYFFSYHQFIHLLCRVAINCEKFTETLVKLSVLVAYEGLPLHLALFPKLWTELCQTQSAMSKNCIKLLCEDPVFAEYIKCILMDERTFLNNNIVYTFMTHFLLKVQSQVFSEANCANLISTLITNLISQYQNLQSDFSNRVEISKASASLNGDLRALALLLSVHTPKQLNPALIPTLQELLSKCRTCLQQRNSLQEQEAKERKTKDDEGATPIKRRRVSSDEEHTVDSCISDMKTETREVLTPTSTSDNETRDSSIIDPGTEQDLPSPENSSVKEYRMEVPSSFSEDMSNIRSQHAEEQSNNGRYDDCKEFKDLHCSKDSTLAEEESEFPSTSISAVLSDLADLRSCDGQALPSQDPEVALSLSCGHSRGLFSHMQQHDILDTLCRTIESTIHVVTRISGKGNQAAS
Summary of the method: (§1)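 Using Biotin-Ahx-Ub-VS at 0.5 µM final for 1 h, DUBs were labelled in HEK293T lysate (495 µg per sample) that had first been treated in triplicate with fragment at 200 µM or vehicle for 3 h. NeutrAvidin enrichment, LysC and trypsin digestion and diaPASEF LC-MS/MS followed. Spectronaut label-free quantities were global-median-normalised. Values are average log2 fragment/vehicle ratios by unpaired t-test, using proteins with ≥2 unique peptides.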

USP36 = target: T1, USP36 (UniProt Q9P275)
T1 sequence (whole entry): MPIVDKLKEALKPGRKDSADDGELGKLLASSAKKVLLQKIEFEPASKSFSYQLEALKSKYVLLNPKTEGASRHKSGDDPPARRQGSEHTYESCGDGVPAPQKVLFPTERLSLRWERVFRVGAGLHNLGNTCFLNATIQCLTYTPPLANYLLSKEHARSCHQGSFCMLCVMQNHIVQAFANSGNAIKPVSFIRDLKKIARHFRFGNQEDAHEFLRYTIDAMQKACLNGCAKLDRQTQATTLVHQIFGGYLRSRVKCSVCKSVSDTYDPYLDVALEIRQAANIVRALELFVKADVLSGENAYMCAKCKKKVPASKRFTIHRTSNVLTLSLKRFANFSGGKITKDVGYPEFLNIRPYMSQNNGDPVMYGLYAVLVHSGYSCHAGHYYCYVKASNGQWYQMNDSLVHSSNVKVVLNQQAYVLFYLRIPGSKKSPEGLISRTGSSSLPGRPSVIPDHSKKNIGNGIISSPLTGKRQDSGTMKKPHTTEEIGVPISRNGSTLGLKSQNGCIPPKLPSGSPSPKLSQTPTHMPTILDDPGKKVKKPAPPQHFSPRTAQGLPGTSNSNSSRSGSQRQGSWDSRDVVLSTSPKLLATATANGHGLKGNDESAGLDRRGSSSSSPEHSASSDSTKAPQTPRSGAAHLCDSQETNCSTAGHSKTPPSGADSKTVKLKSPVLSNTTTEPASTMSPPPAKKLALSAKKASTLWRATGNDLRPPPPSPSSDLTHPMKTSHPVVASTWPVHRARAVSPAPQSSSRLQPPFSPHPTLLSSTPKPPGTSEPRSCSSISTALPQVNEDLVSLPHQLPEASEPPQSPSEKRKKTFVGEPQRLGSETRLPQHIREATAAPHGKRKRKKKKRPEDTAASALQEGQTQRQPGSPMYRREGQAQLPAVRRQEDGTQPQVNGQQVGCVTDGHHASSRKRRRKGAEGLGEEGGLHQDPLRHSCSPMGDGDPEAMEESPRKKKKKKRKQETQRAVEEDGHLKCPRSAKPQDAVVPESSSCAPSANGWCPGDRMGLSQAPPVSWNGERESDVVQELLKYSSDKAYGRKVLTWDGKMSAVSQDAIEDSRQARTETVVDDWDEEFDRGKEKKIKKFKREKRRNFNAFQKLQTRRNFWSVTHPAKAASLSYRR
Summary of the method: as §1

USP38 = target: T2, USP38 (UniProt Q8NB14)
T2 sequence (whole entry): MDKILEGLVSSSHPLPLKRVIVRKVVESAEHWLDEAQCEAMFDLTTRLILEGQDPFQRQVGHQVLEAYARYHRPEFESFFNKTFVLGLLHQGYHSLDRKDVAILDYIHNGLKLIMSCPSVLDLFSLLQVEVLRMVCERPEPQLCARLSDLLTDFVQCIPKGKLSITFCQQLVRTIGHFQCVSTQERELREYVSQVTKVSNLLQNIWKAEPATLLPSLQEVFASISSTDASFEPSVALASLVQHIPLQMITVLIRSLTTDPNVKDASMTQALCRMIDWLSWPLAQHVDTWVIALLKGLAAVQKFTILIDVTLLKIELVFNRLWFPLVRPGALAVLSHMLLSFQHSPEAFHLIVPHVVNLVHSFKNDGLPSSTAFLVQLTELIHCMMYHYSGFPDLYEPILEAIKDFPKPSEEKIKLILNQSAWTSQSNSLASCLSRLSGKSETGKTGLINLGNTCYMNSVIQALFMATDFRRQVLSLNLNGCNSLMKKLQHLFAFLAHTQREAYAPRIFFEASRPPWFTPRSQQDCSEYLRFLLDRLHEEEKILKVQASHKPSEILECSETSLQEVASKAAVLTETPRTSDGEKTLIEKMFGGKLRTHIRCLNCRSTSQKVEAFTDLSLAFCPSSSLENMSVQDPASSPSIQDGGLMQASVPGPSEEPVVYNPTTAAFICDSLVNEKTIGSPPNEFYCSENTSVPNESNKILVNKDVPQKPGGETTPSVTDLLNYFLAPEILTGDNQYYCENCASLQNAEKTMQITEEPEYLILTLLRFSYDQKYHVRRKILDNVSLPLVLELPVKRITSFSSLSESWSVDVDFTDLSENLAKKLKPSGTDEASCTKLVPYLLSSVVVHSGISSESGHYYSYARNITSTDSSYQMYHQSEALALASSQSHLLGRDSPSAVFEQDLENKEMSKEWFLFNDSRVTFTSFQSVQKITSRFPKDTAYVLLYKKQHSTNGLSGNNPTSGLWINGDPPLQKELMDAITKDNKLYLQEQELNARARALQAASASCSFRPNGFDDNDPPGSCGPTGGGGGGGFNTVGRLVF
Summary of the method: as §1

USP39 = target: T3, USP39 (UniProt Q53GS9)
T3 sequence (whole entry): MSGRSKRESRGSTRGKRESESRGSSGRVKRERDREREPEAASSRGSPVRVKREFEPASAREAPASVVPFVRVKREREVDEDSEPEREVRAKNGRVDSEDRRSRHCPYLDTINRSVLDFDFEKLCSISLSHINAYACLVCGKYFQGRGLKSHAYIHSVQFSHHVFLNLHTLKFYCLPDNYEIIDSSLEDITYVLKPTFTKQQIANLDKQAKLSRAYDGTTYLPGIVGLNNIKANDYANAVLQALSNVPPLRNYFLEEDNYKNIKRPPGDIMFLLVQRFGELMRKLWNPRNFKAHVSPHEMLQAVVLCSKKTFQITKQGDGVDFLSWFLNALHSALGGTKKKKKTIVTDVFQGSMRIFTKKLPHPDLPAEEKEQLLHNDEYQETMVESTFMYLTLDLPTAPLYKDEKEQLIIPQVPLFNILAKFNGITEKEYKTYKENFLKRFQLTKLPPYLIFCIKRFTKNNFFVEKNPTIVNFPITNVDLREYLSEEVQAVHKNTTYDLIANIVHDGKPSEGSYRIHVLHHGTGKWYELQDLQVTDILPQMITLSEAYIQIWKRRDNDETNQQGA
Summary of the method: as §1

USP4 = target: T4, USP4 (UniProt Q13107)
T4 sequence (whole entry): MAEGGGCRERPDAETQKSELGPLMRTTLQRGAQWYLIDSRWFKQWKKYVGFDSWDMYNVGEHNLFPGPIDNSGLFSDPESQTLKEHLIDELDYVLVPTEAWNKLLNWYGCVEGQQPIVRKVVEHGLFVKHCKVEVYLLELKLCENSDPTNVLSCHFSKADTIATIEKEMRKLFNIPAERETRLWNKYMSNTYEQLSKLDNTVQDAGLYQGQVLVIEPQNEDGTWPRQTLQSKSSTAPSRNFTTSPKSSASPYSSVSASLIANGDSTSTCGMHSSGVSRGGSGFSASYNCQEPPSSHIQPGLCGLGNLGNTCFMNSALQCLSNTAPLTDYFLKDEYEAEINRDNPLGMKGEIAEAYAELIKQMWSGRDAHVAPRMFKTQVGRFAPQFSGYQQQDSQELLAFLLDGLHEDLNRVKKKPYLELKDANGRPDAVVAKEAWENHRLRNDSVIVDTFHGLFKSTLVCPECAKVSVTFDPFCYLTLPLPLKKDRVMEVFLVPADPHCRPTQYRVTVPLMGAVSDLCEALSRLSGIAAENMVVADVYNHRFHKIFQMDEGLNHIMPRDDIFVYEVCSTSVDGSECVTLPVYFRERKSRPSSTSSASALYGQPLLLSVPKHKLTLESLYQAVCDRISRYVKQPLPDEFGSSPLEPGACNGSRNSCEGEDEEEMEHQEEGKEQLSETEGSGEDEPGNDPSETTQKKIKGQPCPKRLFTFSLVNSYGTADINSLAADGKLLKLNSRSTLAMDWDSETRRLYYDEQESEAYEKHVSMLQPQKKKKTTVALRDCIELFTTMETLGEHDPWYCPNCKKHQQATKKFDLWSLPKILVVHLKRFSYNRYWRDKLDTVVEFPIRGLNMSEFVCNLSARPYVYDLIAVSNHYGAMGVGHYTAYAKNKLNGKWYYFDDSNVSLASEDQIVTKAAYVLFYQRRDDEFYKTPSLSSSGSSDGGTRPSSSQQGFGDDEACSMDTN
Summary of the method: as §1

Measured: log2 ratio of Biotin-Ahx-Ub-VS probe labelling

O=C(O)C1Cc2ccccc2CN1C(=O)CCl (stereo not given)
inactive: USP34 -0.101 | USP36 -0.224 | USP38 -0.252 | USP39 -0.281 | USP4 -0.207
